90 compounds from PubChem BioAssay AID652257 (The Scripps Research Institute Molecular Screening Center, 2013) can be followed below.

In general, inhibition refers to the drop in the measured response relative to a control, in per cent.

Several values for one entry are separate records, joined by “and”; a condition that tells them apart may be missing. Identical values can stand only once. The campaign covered roughly 370,000 compounds. About 4,800 (1.3%) were called active. What follows is part of a selection rich in actives, with near analogues and random picks from the rest. Values without a mark were called inactive.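 Rule for the calls: active = inhibition above about 21% made by adding two undisclosed values (limit read from the data); inactive = the rest.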

For this assay, the target named is Protein arginine N-methyltransferase 1 (Homo sapiens) (UniProt Q99873). The experiment in a line: PRMT1 methyltransferase inhibitors, primary screen, biochemical, fluorescence polarization (AID 652257). As to conditions: recombinant PRMT1, activity-based probe fluorescence polarization; at 2.79 µM; stronger effect = higher value. Background: Fluorescence polarisation rises when a labelled molecule tumbles more slowly, as on binding a larger partner.
Sequence of Protein arginine N-methyltransferase 1 (Homo sapiens) (Q99873 whole entry, looked up): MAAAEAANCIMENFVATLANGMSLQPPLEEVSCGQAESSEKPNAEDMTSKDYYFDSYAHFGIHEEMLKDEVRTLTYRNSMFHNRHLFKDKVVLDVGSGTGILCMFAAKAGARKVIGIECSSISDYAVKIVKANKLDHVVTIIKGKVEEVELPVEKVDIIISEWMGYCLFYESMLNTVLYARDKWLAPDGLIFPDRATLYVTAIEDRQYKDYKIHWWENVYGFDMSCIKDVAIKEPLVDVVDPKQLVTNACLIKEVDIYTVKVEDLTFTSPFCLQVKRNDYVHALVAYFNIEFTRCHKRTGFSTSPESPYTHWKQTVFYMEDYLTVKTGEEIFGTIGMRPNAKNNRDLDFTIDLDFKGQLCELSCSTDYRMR
As to `COc1ccc(NC(=O)C2C3CCC(O3)C2C(=O)O)cc1OC` (stereo not given), the inhibition was 1.91%. Under `CSc1cc(C)[nH]c(=O)n1` stands 2.31%; under `COc1ncnc2c1N=C1CC(C)(C)CC(N)=C1S2`, 33.2% (active); under `Cc1cc(NS(=O)(=O)c2ccc(NC(=S)NC(=O)c3ccc(F)cc3Cl)cc2)no1`, -2.11%.

As for `O=C(Nc1cccc(C(=O)NC2CC2)c1)c1ccc(F)c(S(=O)(=O)N2CCOCC2)c1`, the inhibition is 1.48%.

Take `CCOC(=O)Nc1ccc(S(=O)(=O)N(C)C(C)C)cc1`: the inhibition is 1.03%. As to `CCOC(=O)[C@]12CCCCC/C=C\1N(Cc1ccc(OC)cc1)C(=O)[C@H]2CC(=O)N1CCOCC1`, the inhibition was 0.54%.

In the case of `N/C(=N\OC(=O)CCc1ccccc1)c1cccnc1`, the inhibition was 0.81%. As for `Cc1ccc(CSc2nnc(SCC(=O)NN=Cc3cc(Br)ccc3F)s2)cc1`, the figure is 3.3%; as for `CC(=O)N(C1=C(Cl)C(=O)c2ccccc2C1=O)c1ccc(C(=O)O)cc1`, 87.5% (active); as for `CCc1c(C)c2ccc(OC3CCCCC3=O)cc2oc1=O` (stereo not given), -0.12%. Under `O=C(COC(=O)COc1cc(Cl)c(Cl)cc1Cl)NC1CC1` stands 0.44%; under `O=c1[nH]c2ccccc2s1`, 5.51%; under `Cc1cc(-c2n[nH]c(=S)n2-c2ccc(C)c(C)c2)no1`, 4.04%.

As to `Cc1cccc(C(=O)Nc2c(-c3ccc(F)cc3)nc3ncccn23)c1`, the inhibition was 1.66%.

As to `Cc1nnc(SC(C(=O)Nc2cc(Cl)cc(Cl)c2)c2ccccc2)[nH]c1=O` (stereo not given), the inhibition is 11.5%. Under `CC(C)(C)c1ccc(CSc2nnc(-c3cccs3)o2)cc1` stands -1.14%.

Regarding `Cc1ccc2c(cnn2C(=O)CCC(=O)NC2CCCC2)c1`, the inhibition was 3.39%. As for `O=C(COc1ccc(Cl)cc1[N+](=O)[O-])N1CCCCC1`, the figure is -4.9%; as for `Cc1sc(NC(=O)C2C3CCC(O3)C2C(=O)O)c(C(=O)OC(C)C)c1-c1ccc(Cl)cc1` (stereo not given), 22.5% (active); as for `C=CCn1c2c(c3ccccc31)CCC2`, 0.09%.

Turning to `COc1cccc(NC(=O)COC(=O)/C=C/c2ccco2)c1`, the inhibition is 34.6% (active). As for `N=c1c2c3c(sc2nc2n1CCCCC2)CCCC3`, the inhibition is -1.83%.

In the case of `COc1ccc(-n2c(SCC(=O)Nc3ccc(C)c(Cl)c3)nc3ccccc3c2=O)cc1`, the inhibition is 0.06%. Regarding `CC1Cc2ccccc2N1CC(=O)Nc1ccc(S(N)(=O)=O)cc1` (stereo not given), the inhibition is -0.96%. As for `COc1ccc(C2Nc3ccccc3C(=O)N2Cc2cccs2)cc1COc1c(C)cccc1C` (stereo not given), the figure is -1.12%.

With `Cc1cccc(NC(=O)CSC(N)=O)c1C`, the inhibition is 35.8% (active). Consider `Cc1ccc(-c2nn(-c3ccccc3)cc2/C=C2\SC(=S)N(CCCCCC(=O)O)C2=O)o1`, for which the inhibition is 78.2% (active). Under `O=S(=O)(Cc1nnnn1-c1ccc(Br)cc1)c1ccc(F)cc1` stands -3.12%; under `CCOC(=O)C1CCN(C(=O)C(C)(C)NC(=O)Nc2ccccc2Cl)CC1`, -1.31%. Under `CC(CCN1CCC(C(O)(c2ccccc2)c2ccccc2)CC1)Oc1ccc(Cl)cc1` (stereo not given) stands 0.54%. For the compound `CCN1/C(=C\c2ccc3ccccc3[n+]2CC)Sc2cc(C)ccc21`, the inhibition was -5.01%. With `CC[C@@H](CCC(=O)N(c1ccccc1)c1ccccc1)C1CC1`, the inhibition was -2.74%. As for `CCO/C([O-])=N/c1c[n+](N2CCOCC2)no1`, the figure is -1.72% and 4.84%.

For `Fc1ccc(COc2cccc(-c3n[nH]c(=S)o3)c2)cc1`, the inhibition was 31.7% (active). As for `O=C1C(=O)N(Cc2ccc(-c3ccsc3)cc2)c2ccc(OC(F)(F)F)cc21`, the figure is -4.19%; as for `O=C(NCc1ccc(F)cc1F)[C@@H]1CCCN1C(=O)[C@@H]1CCCN1C(=O)c1cccc(Cl)c1`, -3.37%; as for `CC(c1c[nH]c2ccccc12)c1c(-c2ccccc2)n(C)c2ccccc12` (stereo not given), 8.87%. Consider `Cn1c(C(=O)NCCCN2CCCCC2)cc2sccc21`, for which the inhibition was -0.77%.

On to `CC(C)n1c(-c2ccncc2)n[nH]c1=S`, for which the inhibition is -2.82%.

Take `Cc1ccc(C2=CCN(C)C(=O)N2c2ccc(Cl)cc2)cc1`: the inhibition was 1.54%. Regarding `CC(=O)N1CCOc2ccc(S(=O)(=O)N3CCC(C(=O)Nc4ccccc4F)CC3)cc21`, the inhibition is -0.05%. Consider `COc1cc(-c2nnn(CC(=O)NCc3ccccc3)n2)cc(OC)c1OC`, for which the inhibition was 2.73%.

Take `Oc1c(C(c2ccco2)N2CCC3(CC2)OCCO3)sc2ncnn12` (stereo not given): the inhibition is 21.8% (active).

On to `Cc1n[nH]c(=O)c2c(NC(=O)COC(=O)c3ncc(Cl)c(Cl)c3Cl)oc(C)c12`, for which the inhibition was 7.67%. Under `O=C(N1CCOCC1)N1CC[C@H]2[C@H](CCCN2Cc2ccc(F)cc2)C1` stands 5.12%; under `COCCN1C(=O)C(=O)/C(=C(/O)c2ccc(S(=O)(=O)N3CCCCC3)cc2)C1c1ccc(OC)c(OC)c1` (stereo not given), -2.03%; under `CC(C)CNc1cccc2c1S(=O)(=O)N(Cc1cn(Cc3ccc(Cl)cc3)nn1)Cc1ccccc1O2`, -5.99%.

Take `COc1ccc(C(=O)COC(=O)COc2ccc(C)c(C)c2)cc1`: the inhibition is 29.1% (active). Under `O=C1CC(c2ccc3c(c2)OCO3)N=C2N(CC3CC3)C/C(=C/c3ccccc3)N12` (stereo not given) stands -0.31%; under `COC(=O)[C@@]1(Sc2ccc(C)cc2)CC(=O)N(c2cccc(SC)c2)[C@@H]1c1ccccc1`, 4.3%; under `CC(C)(C)C(=O)NCCCNc1ccc([N+](=O)[O-])cc1`, 9.07%. Regarding `COc1ccc(CCN2C(=O)C3CC=C(C)CC3C2=O)cc1OC` (stereo not given), the inhibition was 0.69%. As for `O=C(COc1ccc([N+](=O)[O-])cc1Cl)Nc1ccc2[nH]c(=O)[nH]c2c1`, the figure is 1.93%; as for `Cc1ccc(S(=O)(=O)C2(S(=O)(=O)c3ccc(C)cc3)CCCC2)cc1`, 1.95%.

As to `Cc1cccc(Oc2c([N+](=O)[O-])c(=O)n(C)c3ccccc23)c1`, the inhibition is 30% (active).

Take `O=C(O)CCn1c(O)c(C=C2N=c3ccccc3=N2)sc1=S`: the inhibition was 29.5% (active). As to `CCc1n[nH]c(=S)n1/N=C/c1c[nH]c2ccc(Br)cc12`, the inhibition is 29.8% (active). `COC(=O)[C@]1(C#N)CC(=O)N(CC2CCCCC2)[C@@H]1c1ccccc1`: the inhibition is -3.09%. As for `CC(NC(=O)c1cc(=O)[nH]c2ccccc12)c1ccc(F)cc1F` (stereo not given), the inhibition is 0.78%.

On to `Oc1c(C(c2cccs2)N2CCN(c3ccc(F)cc3)CC2)sc2ncnn12` (stereo not given), for which the inhibition was -2.78%. For `CCC[C@H]1C(=O)CC[C@@]23CCCN2C(=O)CCC[C@@H]13`, the inhibition is 1.57%. Under `S=c1[nH]nc2c3c4c(sc3ncn12)CCCC4` stands 40.6% (active); under `COc1cccc(CNC(=O)CNS(=O)(=O)c2ccc3nc(C)sc3c2)c1OC`, -2.5%. Regarding `CCOC(=O)C(=O)N(Cc1ccccc1)c1ccccc1C(=O)Nc1cc(OC)ccc1OC`, the inhibition is -1.5%. With `CC(C)(C)c1cc(CN2CCN(CCC#N)CC2)cc(C(C)(C)C)c1O`, the inhibition is 9%. Under `CCOC(=O)c1ccccc1NC(=O)c1c(N)n(C)c(=O)[nH]c1=O` stands 1.71%; under `CCOC(=O)c1cnc(SCC(=O)Nc2ccccc2C(=O)OC)nc1N`, -1.74%. For the compound `CCOC(=O)C(NC(=O)CC(C)C)(Nc1sc2c(c1C(N)=O)CCCC2)C(F)(F)F` (stereo not given), the inhibition is 0.14%. As for `NC(=O)c1c(Nc2nc3c(F)cccc3s2)sc2c1CCCC2`, the figure is 48.8% (active); as for `CC(C)N1CCCCC(NC(=O)c2ccc3ccccc3c2)C1=O` (stereo not given), 1.16%. As for `N#Cc1ccccc1-n1c(N)c(C(=O)N2CCCC2)sc1=S`, the figure is 12.5%; as for `COC(=O)C1=C(C)NC(=S)NC1c1ccc(OC)cc1` (stereo not given), -3.18%. Under `Cc1c(C#N)c(NC(=O)c2ccccc2)n(Cc2ccccc2)c1C` stands -3.16%; under `CN(C)C(=O)CCc1ccc2c3c([nH]c2c1)[C@]1(CCc2ccccc2)[C@@H](C(=O)N2CCCCC2)C[C@H](CC(=O)NCCC2=CCCCC2)C(=O)N1CC3`, -1.05%; under `CCOC(=O)Cc1csc(SCC(=O)Nc2ccc(C)cc2F)n1`, 1.96%.

As to `COc1ccnc(C(=O)N2CCC(Oc3cccnc3)CC2)c1`, the inhibition is 2.35%. As for `CCCCNC(=O)C[C@@H]1C(=O)N(CCc2ccc(Cl)cc2)C2=CCCC[C@]21C(=O)OCC`, the inhibition is -4.44%. As for `CCOc1ccc(-n2c(SCC(=O)Nc3cc(C)c(NC(=O)c4ccccc4)cc3OC)nnc2-c2cccc(Cl)c2)cc1`, the figure is 7.2%; as for `O=C(CSc1nnc(-c2ccccn2)n1-c1ccccc1)Nc1ccc2cn[nH]c2c1`, 1.03%; as for `c1ccc(CN2CCC(N=C3NN=C(c4ccc5c(c4)OCCO5)CS3)CC2)cc1`, 27.6% (active). Regarding `Cc1nc2sc(C(c3ccco3)N3CCC4(CC3)OCCO4)c(O)n2n1` (stereo not given), the inhibition was 8.34%. For the compound `Cc1sc2nc(CSCC(=O)NC3CCCCC3)[nH]c(=O)c2c1C`, the inhibition is 22.1% (active). As for `COc1cc(CN2CC(C)CC(C)C2)cc([N+](=O)[O-])c1O` (stereo not given), the figure is -0.22%; as for `COc1ccc(C)cc1NC(=S)Nc1ccccc1SC`, 1.24%. In the case of `CC(C)CSc1nnc(-c2cccnc2)n1Cc1ccccc1`, the inhibition is 1.95%. With `CCCCOC(=O)CNc1nnc(SCC(=O)OCC)[nH]c1=O`, the inhibition is 74.3% (active). As to `CCOCc1c(C(=O)N2CCN(Cc3ccc(Br)s3)CC2)oc2ccccc12`, the inhibition is -1.1%. Under `O=C(NC1CCCCN(Cc2cccc(C(F)(F)F)c2)C1=O)c1ccccc1I` (stereo not given) stands -1.71%; under `CCOc1ccc(NC(=O)CCCCCN2C(=O)[C@@H]3Cc4ccccc4CN3C2=O)cc1`, 0.46%.
